Bioassay records deposited in PubChem by National Center for Advancing Translational Sciences (NCATS).
Compounds with a hit are over-represented: about 3.9% of the library has one in this group of screens.
Tb PFK block – T. brucei PFK enzyme inhibition. 0.17% of 330,000 active. T. brucei PFK, ADP-Glo luminescence. Potency, µM (top dose mostly 57.5 µM), most hits filed as inhibitors. O15648; also: nearly all actives have a fitted effect of over 60% in size
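PFK 1.25 nM, F6P 0.5 mM, ATP 0.1 mM, 0.1 M TEA pH 8.0, 5 mM MgCl2, 0.01% Tween20, 0.1% BSA; 45 min RT. ADP-Glo readout. qHTS titration up to 57 uM; curves fitted, compounds curve-classed.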
PLK1 PBD inh – inhibitors of human PLK1 polo-box domain binding. P53350. 2.8% of 360,000 active. Potency, µM, hits mostly inhibitors. AID 720504. Plk1 PBD binding of FITC phosphopeptide, fluorescence polarization; also: series mostly up to about 57 µM; nearly all actives have a fitted effect of over 65% in size
Target sequence (P53350 whole entry, looked up, the tested form may be a part): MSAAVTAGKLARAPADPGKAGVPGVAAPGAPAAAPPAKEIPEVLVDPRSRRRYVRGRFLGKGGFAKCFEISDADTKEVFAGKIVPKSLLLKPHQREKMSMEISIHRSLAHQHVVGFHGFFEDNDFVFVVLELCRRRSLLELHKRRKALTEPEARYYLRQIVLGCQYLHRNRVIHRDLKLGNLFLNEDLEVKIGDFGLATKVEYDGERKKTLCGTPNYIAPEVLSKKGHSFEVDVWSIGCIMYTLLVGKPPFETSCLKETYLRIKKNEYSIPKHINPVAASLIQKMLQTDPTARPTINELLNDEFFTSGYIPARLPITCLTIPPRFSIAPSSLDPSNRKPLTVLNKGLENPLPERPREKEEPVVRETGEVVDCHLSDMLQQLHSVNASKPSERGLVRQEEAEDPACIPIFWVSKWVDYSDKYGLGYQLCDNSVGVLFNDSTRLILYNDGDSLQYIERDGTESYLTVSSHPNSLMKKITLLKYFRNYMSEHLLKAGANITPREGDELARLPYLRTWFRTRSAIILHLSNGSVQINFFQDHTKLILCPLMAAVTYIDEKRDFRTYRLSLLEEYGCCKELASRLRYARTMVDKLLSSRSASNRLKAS
VDR inh – blocks the human vitamin D receptor; VDR-SRC2-3 peptide fluorescence polarization, 2 h; Potency, µM, actives largely listed as inhibitors; P11473; 0.93% of 400,000 active
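Reagent solutions, kept cold and dark, are dispensed first; compounds are then pinned in at 23 nl, plates briefly spun, and incubated 2 h at ambient temperature. Inhibition of VDR–SRC2-3 peptide binding is read by fluorescence polarization.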
BRCA1 expr act – BRCA1 expression activation. MCF7-BRCA1-FFLuc reporter, luminescence, 48 h; response scale: scaled: vehicle 0%, 10 µM genistein 100%. Potency, µM (highest dose often 46.1 µM), hits mostly activators. 1.1% of 380,000 active; also: nearly all actives have a fitted effect of over 80% in size
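Compounds are tested at multiple concentrations on MCF7 BRCA1-luciferase reporter cells seeded at 2000 per well; after 48 h, a single luminescence end-point is taken and curves fitted to the normalized data.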
USP1-UAF1 confirm – validation of human USP1/UAF1 inhibitors. shares compounds with VDR inh. Ub-Rhodamine cleavage, fluorescence kinetic read. Potency, µM (series often up to 56.8 µM), hits mostly inhibitors. 50% of 50 active. AID 540327
VDR inh confirm – confirmation of human vitamin D receptor inhibitors | shares compounds with VDR inh | VDR-coactivator inhibition assay, qHTS confirmation | Potency, µM, hits mostly inhibitors | 89% of 840 active
VDR FP – VDR (human) coactivator binding inhibition, fluorescein polarization. shares compounds with VDR inh. VDR-coactivator binding, fluorescein fluorescence polarization. 48% of 840 active. Potency, µM (doses to about 57.1 µM), hits mostly inhibitors
VDR bla – VDR (human) inhibition, cell-based beta-lactamase validation | shares compounds with VDR inh | 23% of 840 active | VDR beta-lactamase reporter cells, FRET ratio; cells co-treated with VDR agonist LG190178 | Potency, µM (series often up to 46.1 µM), most hits filed as inhibitors
VDR cytotox – counter-screen for vitamin D receptor inhibitors: cytotoxicity; shares compounds with VDR inh; cytotoxicity counter-screen, cell viability, qHTS; 18% of 840 active; Potency, µM (highest dose often 48.3 µM), usual class: cytotoxic; AID 602204; also: nearly all actives have a fitted effect of over 75% in size
TbPYK inh – Trypanosoma brucei pyruvate kinase inhibition, cherry-pick confirmation. shares compounds with PLK1 PBD inh. recombinant TbPYK, Kinase-Glo ATP luminescence. Potency, µM (titrated, usually from 76.9 µM), most hits filed as inhibitors. 67% of 890 active. AID 720569; also: nearly all actives have a fitted effect of over 70% in size
TbPYK orthogonal – orthogonal confirmation of Trypanosoma brucei pyruvate kinase inhibitors. shares compounds with PLK1 PBD inh. recombinant TbPYK, ADP-Glo luminescence, 60 min. Potency, µM (doses to about 76.9 µM), actives largely listed as inhibitors. 62% of 890 active. AID 720584; also: nearly all actives have a fitted effect of over 75% in size
Hits are given with their value; . = inactive; ? = inconclusive; / = no result given. Calls follow the shape of the dose curve; as a rule, active = well fitted curve in the direction sought with a large enough effect; inconclusive = small, poorly fitted or top-dose-only effect, or another doubt; inactive = no such curve, though single readings can be large; an effect the other way counts as inactive or inconclusive.

SMILES	Tb PFK block	PLK1 PBD inh	VDR inh	BRCA1 expr act	VDR inh confirm	VDR FP	VDR bla	VDR cytotox	TbPYK inh	TbPYK orthogonal	others
CN(C)[C@H]1C(=O)C(C(=O)NCN2CCCC2)=C(O)[C@]2(O)C(=O)C3=C(O)c4c(O)cccc4[C@@](C)(O)[C@H]3C[C@@H]12	/	/	31.6µM	/	/	/	/	/	/	/	USP1-UAF1 confirm=?
Oc1ccc(/C=N/N2CCCCC2)c(O)c1O	.	11µM	?	.	/	/	/	/	32µM	35µM
O=C1/C(=C\c2ccncc2)CCc2ccccc21	.	.	79µM	.	/	/	/	/	?	.
O=C1C(=Cc2ccc(Cl)cc2)CCc2ccccc21	/	.	/	.	/	/	/	/	25µM	.
O=C1NC(=S)CN1c1ccccc1	.	27µM	32µM	.	/	/	/	/	?	?
COc1ccc(OC)c(/C=C/C(=O)Nc2ccc(C(=O)OCCC(C)C)cc2)c1	/	/	.	/	/	/	/	/	/	/
COc1ccc2[nH]c3c4c(ccc3c2c1)C(=O)C=CC4=O	12µM	?	?	.	7.1	5µM	6.5µM	?	5µM	?
CC1=CC(=O)C(C(C)C)=CC1=NC(=O)c1ccc(C)cc1	.	2.7µM	25µM	.	3.8	?	?	?	7.9µM	7.9µM
CCOC(=O)c1sc2ccccc2c1S(=O)(=O)NCc1ccc(F)cc1	/	/	.	/	/	/	/	/	/	/
CC1(C)Cc2c(C#N)c(N3CCOCC3)nc(-c3ccccc3)c2CO1	.	.	.	.	/	/	/	/	/	/
CC(C)(C)c1cc(C(c2cccnc2)N2CCN(CCO)CC2)cc(C(C)(C)C)c1O (centres undefined)	.	1.9µM	25µM	.	3.8	4µM	16µM	?	0.32µM	2.8µM
CCN(CC)S(=O)(=O)c1ccc(C(=O)NC(=S)N(CCC#N)Cc2cccnc2)cc1	.	.	.	.	/	/	/	/	13µM	13µM
Cc1cn2c(=O)c(S(=O)(=O)Nc3ccc(OC(F)(F)F)cc3)c(C)nc2s1	/	/	.	/	/	/	/	/	/	/
CSc1nc(N)c2ncn([C@@H]3O[C@H](COP(=O)(O)OP(=O)(O)O)C(O)[C@H]3O)c2n1 (some centres undefined)	/	/	.	/	/	/	/	/	/	/
O=C(CSCc1cc(=O)c2cc(F)ccc2[nH]1)Nc1ccccc1Cl	/	/	.	/	/	/	/	/	/	/
CSc1nc(N)n2nccc2n1	/	.	/	.	/	/	/	/	/	/
O=C1C(=Cc2ccccc2Cl)CCc2ccccc21	/	.	/	.	/	/	/	/	25µM	.
CC(=O)Nc1ccc(S(=O)(=O)NCC(=O)OCc2ccccc2)cc1	.	.	.	.	/	/	/	/	/	/
CCOC(=O)CCS(=O)(=O)c1nc(-c2ccccc2)cc(C(F)(F)F)n1	.	?	44.7µM	.	5.97	10µM	?	?	/	/
COc1ccc(Br)cc1/C=C/C(=O)NC(=S)Nc1ccc(Cl)c(C(=O)O)c1	.	.	?	.	/	/	/	/	/	/
O=C1ON=C(c2ccccc2)/C1=C/c1ccc(-c2ccccc2[N+](=O)[O-])o1	.	0.95µM	35µM	.	7.5	?	16µM	23µM	32µM	?
O=C(CSCc1ccc(Cl)cc1)N1CCOCC1	.	.	.	.	/	/	/	/	/	/
c1ccc2c(CCc3c[nH]c4ccccc34)ccnc2c1	/	/	/	.	/	/	/	/	/	/
O=C(O)c1ccc(/C=C2\COc3ccccc3C2=O)cc1	.	.	20µM	.	21.2	22.4µM	?	?	/	/
Cc1ccccc1-c1cn(-c2ccccc2)c(=S)[nH]1	.	.	.	.	/	/	/	/	/	/
SMILES	Tb PFK block	PLK1 PBD inh	VDR inh	BRCA1 expr act	VDR inh confirm	VDR FP	VDR bla	VDR cytotox	TbPYK inh	TbPYK orthogonal	others
CCOC(=O)CNCCC(=O)c1ccc(Br)cc1	.	12µM	50µM	.	21	22µM	?	?	/	/
CCOC(=O)c1c(N)sc(N)c1C(=O)OCC	.	3.4µM	8.9µM	.	4.7	8.9µM	.	.	32µM	14µM
COc1ccc2cc(C(=O)c3ccccc3)c(=O)oc2c1	.	.	.	.	/	/	/	/	/	/
NC(=O)c1c(N)sc2c1CCCCC2	?	?	79µM	.	18	14µM	.	.	?	?
O=C(O)CSc1nnc(-c2ccncc2)n1-c1ccc(Cl)cc1	.	.	.	.	/	/	/	/	/	/
C[C@@H]1c2ccccc2CN1CC1=NCCN1	/	/	.	/	/	/	/	/	/	/	USP1-UAF1 confirm=.
CC(NC(=O)c1sc2cc([N+](=O)[O-])ccc2c1Cl)C(C)(C)C (centres undefined)	?	1.2µM	?	.	5.6	3.2µM	.	.	4µM	11µM
Nc1ccc2c(c1)C(=O)C(=O)c1ccccc1-2	.	1.5µM	20µM	.	6.7	?	4.1µM	2.9µM	14µM	?
CC1=C(C)CS(=O)N(S(=O)(=O)c2ccc(Cl)cc2)C1 (centres undefined)	.	1.3µM	2.8µM	.	1.2	?	.	16µM	16µM	28µM
CC(C)(C)NC(=S)NCc1ccco1	.	.	.	.	/	/	/	/	/	/
CN1CCC2(CC1)N=C(c1ccc(F)cc1)C(=S)N2C(=O)c1ccccc1	.	?	45µM	.	19	?	.	?	/	/
COc1ccc(C=C2CCc3ccccc3C2=O)cc1	/	.	/	.	/	/	/	/	25µM	.
O=C1C(=Cc2ccc(F)cc2)CCc2ccccc21	/	.	/	.	/	/	/	/	28µM	.
O=C(Nc1ccccn1)c1ccc([N+](=O)[O-])cc1Cl	.	.	.	.	/	/	/	/	/	/
COc1ccc(/C(O)=C/C(=O)C(=O)NNC(=O)c2ccccc2)cc1	.	.	.	.	/	/	/	/	/	/
O=C1CSC(=S)N1N=Cc1ccccc1O	/	13µM	?	.	/	/	/	/	13µM	13µM
O=C(O)c1ccc(N2C(=O)c3[nH]nc(-c4ccccc4)c3C2c2cccc(F)c2)cc1 (centres undefined)	/	/	?	.	/	/	/	/	/	/
CCc1sc(C(C2C(=O)CC(C)(C)CC2=O)C2C(=O)CC(C)(C)CC2=O)cc1[N+](=O)[O-]	.	1.7µM	13µM	.	3.4	?	?	.	16µM	32µM
Clc1nc(Nc2ccccc2)nc(Nc2ccccc2)n1	.	.	.	.	/	/	/	/	/	/
CC(C)c1ccc(CNc2ccc3c(c2)ncn3C)cc1	.	.	.	.	/	/	/	/	/	/
O=C(NNC(=S)NCc1ccco1)c1ccccc1Br	.	.	.	.	/	/	/	/	/	/
